Some test systems named below: SK-MEL-2 melanoma; SN12C renal; UO-31 renal; TK-10 renal; ACHN renal; CAKI-1 renal; A498 renal; CCRF-CEM leukemia; MOLT-4 leukemia; SR leukemia; RPMI-8226 leukemia; OVCAR-5 ovarian; OVCAR-4 ovarian; SK-OV-3 ovarian; IGROV1 ovarian; OVCAR-3 ovarian; HS 578T breast; NCI/ADR-RES ovarian; OVCAR-8 ovarian.
Common to all, as to test: NCI-60 one-dose screen, 48 h (100 = growth as untreated, 0 = no growth, -100 = all killed)
Holding throughout (details): 10 µM unless noted

This is part of a sample that, as a whole, favours compounds with a hit. Of some 83,000 tested, about 20% had one in any assay.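 Cell lines were cultured in 96-well plates, exposed to a single compound concentration, and assessed for percent growth 48 hours later.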 Values without a mark were called inactive. The source made the active and inactive calls. The calls were made as follows: active = growth percent below 10; inactive = the rest.

For the molecule `COc1cc(CCn2nnc3c(Nc4ccc(N5CCOCC5)cc4)ncnc32)cc(OC)c1`, the growth is 115% in the assay with SK-MEL-2 melanoma; 103% with SN12C renal; 86.9% with UO-31 renal; 123% in the assay on TK-10 renal; 97.4% in the assay with ACHN renal; 93.9% in the assay on CAKI-1 renal. The growth in the assay with A498 renal is 80.4%; in the assay on CCRF-CEM leukemia it was 84.5%; in the assay on MOLT-4 leukemia, 76.4%; with SR leukemia, 64.2%; with RPMI-8226 leukemia it was 72.8%; with OVCAR-5 ovarian, 95.3%. Further, the growth in the assay with OVCAR-4 ovarian was 91.1%; in the assay with SK-OV-3 ovarian, 112%; in the assay with IGROV1 ovarian, 110%; with OVCAR-3 ovarian it was 92.8%; with HS 578T breast it was 91.2%; in the assay with NCI/ADR-RES ovarian, 86.3%.
Consider `COc1cccc(NC(=O)Cn2cc3c(=O)oc4ccccc4c3n2)c1`, for which the growth in the assay with SK-MEL-2 melanoma was 101%; with SN12C renal, 103%; in the assay on UO-31 renal, 88.5%; in the assay on TK-10 renal, 111%; in the assay with ACHN renal, 116%; in the assay with CAKI-1 renal, 95.6%. The growth in the assay with A498 renal was 87.2%; in the assay on CCRF-CEM leukemia it was 102%; in the assay on MOLT-4 leukemia, 111%; in the assay with SR leukemia it was 110%; in the assay on OVCAR-8 ovarian it was 112%; in the assay on OVCAR-5 ovarian, 113%. The growth in the assay with OVCAR-4 ovarian is 92.8%; in the assay with SK-OV-3 ovarian, 113%; with IGROV1 ovarian, 97.1%; in the assay with OVCAR-3 ovarian, 99.1%; with HS 578T breast, 104%; in the assay with NCI/ADR-RES ovarian, 100%.
With `CCN(Cc1ccccc1)c1ccc(SC#N)cc1`, the growth with SK-MEL-2 melanoma was 104%; in the assay with SN12C renal, 87.9%; in the assay with UO-31 renal, 32.9%; in the assay on TK-10 renal it was 102%; with ACHN renal, 63.5%; in the assay with CAKI-1 renal, 92.6%. Also, the growth is 86.9% in the assay with A498 renal; 13% in the assay with CCRF-CEM leukemia; 59.5% in the assay with MOLT-4 leukemia; -9.48% (active) in the assay with SR leukemia; 85.9% with OVCAR-8 ovarian; 97.2% in the assay with OVCAR-5 ovarian. For the same molecule, the growth is 50.5% in the assay with OVCAR-4 ovarian; 107% with SK-OV-3 ovarian; 103% in the assay on IGROV1 ovarian; 46.2% with OVCAR-3 ovarian; 81.9% with NCI/ADR-RES ovarian.
Regarding `Nc1nc(N)c2nc(CNc3ccc(C(=O)CC(CCC(=O)O)C(=O)O)cc3)cnc2n1` (configuration not stated), the growth in the assay with SK-MEL-2 melanoma was -6.72% (active); in the assay with SN12C renal, 30.9%; in the assay on UO-31 renal, 8.63% (active); in the assay on TK-10 renal, 74.7%; with ACHN renal, 27.2%; in the assay with CAKI-1 renal, -3.87% (active). Besides, the growth with A498 renal is 51.4%; in the assay with CCRF-CEM leukemia it was 17.8%; in the assay on MOLT-4 leukemia it was 33%; in the assay on SR leukemia, 28.6%; in the assay on OVCAR-8 ovarian, 14.8%; in the assay on OVCAR-5 ovarian, 53.1%. Further, the growth in the assay with OVCAR-4 ovarian is 79.9%; with SK-OV-3 ovarian, 52%; in the assay with IGROV1 ovarian, -58.5% (active); in the assay with OVCAR-3 ovarian, 49.8%; in the assay on HS 578T breast, 82.4%; in the assay on NCI/ADR-RES ovarian, 25.6%.
As for `CCNC(=O)CCCCC(=O)c1c(C)[nH]c(/C=C2\N=C(c3ccc[nH]3)C=C2OC)c1C`, the growth with SK-MEL-2 melanoma was 40.8%; with SN12C renal, 23.3%; in the assay with UO-31 renal it was -100% (active); with TK-10 renal, -61.6% (active); with ACHN renal, -3.69% (active); with CAKI-1 renal it was -29.9% (active). Further, the growth is 95.8% with A498 renal; 42.2% with CCRF-CEM leukemia; 79.8% in the assay on MOLT-4 leukemia; 45.6% with SR leukemia; 51.6% in the assay on RPMI-8226 leukemia; -38.3% (active) with OVCAR-8 ovarian. Moreover, the growth in the assay on OVCAR-4 ovarian was -59.4% (active); in the assay on SK-OV-3 ovarian, 57.7%; in the assay with OVCAR-3 ovarian, -77.9% (active); in the assay with HS 578T breast it was 54.9%; with NCI/ADR-RES ovarian, 15.4%.
Consider `Nc1c(C(=O)Nc2cccc(C(F)(F)F)c2)sc2nc3c(cc12)CCCCCC3`, for which the growth in the assay on SK-MEL-2 melanoma is 51.4%; in the assay on SN12C renal, 5.73% (active); in the assay on UO-31 renal, -2.04% (active); in the assay on TK-10 renal, 5% (active); in the assay with ACHN renal, -35.6% (active); with CAKI-1 renal, 20.8%. The growth in the assay on A498 renal is -28.3% (active); with CCRF-CEM leukemia, 51%; in the assay on MOLT-4 leukemia, 45.6%; in the assay with SR leukemia it was 21.1%; with OVCAR-8 ovarian, -37.4% (active); with OVCAR-5 ovarian it was 12.8%. In addition, the growth is 2.08% (active) with SK-OV-3 ovarian; 14.6% in the assay on IGROV1 ovarian; 0.0711% (active) with OVCAR-3 ovarian; 29.5% in the assay on HS 578T breast; 12% in the assay with NCI/ADR-RES ovarian.
As for `CCC1=C[C@@H]2CN(C1)Cc1c([nH]c3ccccc13)[C@@](C(=O)OC)(c1cc3c(cc1OC)N(C=O)[C@H]1[C@@](O)(C(=O)OC)[C@H](OC(C)=O)[C@]4(CC)[C@@H]5C[C@@H]5CN5CC[C@]31[C@@H]54)C2`, the growth in the assay with SK-MEL-2 melanoma was 18%; in the assay with SN12C renal, 21.9%; in the assay on UO-31 renal, 28.7%; with TK-10 renal it was 49.2%; in the assay on ACHN renal, 35.6%; in the assay on CAKI-1 renal, 8.29% (active). In addition, the growth in the assay with A498 renal was -8.16% (active); in the assay with CCRF-CEM leukemia, 8.71% (active); with MOLT-4 leukemia it was 13.4%; in the assay on SR leukemia it was 9.37% (active); in the assay with RPMI-8226 leukemia it was -6.79% (active); in the assay with OVCAR-5 ovarian, 44.2%. Also, the growth in the assay with OVCAR-4 ovarian is 47%; in the assay on SK-OV-3 ovarian, 5.16% (active); in the assay on IGROV1 ovarian, 30.8%; in the assay on HS 578T breast, 26.3%; with NCI/ADR-RES ovarian it was -28.8% (active).
`COc1cc(-c2n[nH]nc2-c2ccc3c(c2)OCCO3)cc(OC)c1OC`: the growth is 26.6% in the assay on SK-MEL-2 melanoma; 31% in the assay with SN12C renal; 27.1% in the assay on UO-31 renal; 52.4% in the assay with TK-10 renal; 12.3% in the assay with ACHN renal; 18.4% in the assay with CAKI-1 renal. Besides, the growth in the assay on A498 renal was -14.6% (active); in the assay with CCRF-CEM leukemia, 5.78% (active); with MOLT-4 leukemia, 5.49% (active); in the assay on SR leukemia, 9.29% (active); in the assay with RPMI-8226 leukemia, 0.653% (active); in the assay with OVCAR-5 ovarian, 11.7%. For the same molecule, the growth is 34.8% with OVCAR-4 ovarian; 3.32% (active) in the assay with SK-OV-3 ovarian; 21.9% in the assay on IGROV1 ovarian; -33.9% (active) with OVCAR-3 ovarian; 12.7% in the assay on HS 578T breast; 2.71% (active) with NCI/ADR-RES ovarian.
Consider `NS(=O)(=O)c1ccc(CN2C(=O)c3cccc4cccc(c34)C2=O)cc1`, for which the growth with SK-MEL-2 melanoma is 93%; with SN12C renal, 93.1%; in the assay on UO-31 renal it was 57.3%; in the assay with TK-10 renal, 81.8%; in the assay with ACHN renal it was 88.1%; in the assay on CAKI-1 renal it was 75.9%. For the same molecule, the growth was 108% in the assay with A498 renal; 85.8% in the assay with CCRF-CEM leukemia; 95.5% in the assay on MOLT-4 leukemia; 104% with SR leukemia; 87.2% in the assay on RPMI-8226 leukemia; 91.9% in the assay with OVCAR-8 ovarian. The growth in the assay with OVCAR-4 ovarian is 119%; with SK-OV-3 ovarian, 101%; with IGROV1 ovarian, 105%; with OVCAR-3 ovarian, 98.5%; with NCI/ADR-RES ovarian, 98%.

These data come from PubChem BioAssay (NCI).
